Test results from PubChem BioAssay (NCI).
The panel holds about 83,000 compounds, 20% with a hit somewhere; the sample as a whole holds those more often.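 Percent growth is the endpoint: 0 to 100 indicates growth inhibition (40 means 60% inhibition), 0 means no net growth, and negative values indicate cell death.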 Active and inactive are the calls of the source. How the source made its calls: active means growth percent below 10; inactive means the rest.

Key:
Assay in all cases: NCI-60 one-dose screen, 48 h (100 = growth as untreated, 0 = no growth, -100 = all killed)
Settings in all cases: 10 µM unless noted
HCT-15 colon = test system: HCT-15 colon
HT29 colon = test system: HT29 colon
SNB-75 CNS = test system: SNB-75 CNS
SNB-19 CNS = test system: SNB-19 CNS
U251 CNS = test system: U251 CNS
PC-3 prostate = test system: PC-3 prostate
SK-MEL-5 melanoma = test system: SK-MEL-5 melanoma
UACC-62 melanoma = test system: UACC-62 melanoma
LOX IMVI melanoma = test system: LOX IMVI melanoma
SK-MEL-28 melanoma = test system: SK-MEL-28 melanoma

Measured: growth

CCn1c(-c2cc3c([nH]c4ccccc43)c(-c3cccc(O)c3)n2)n[nH]c1=S
inactive: HCT-15 colon 50.2% | SNB-75 CNS 22.2% | SNB-19 CNS 62.6% | U251 CNS 23.8% | PC-3 prostate 34.1% | UACC-62 melanoma 43.6% | LOX IMVI melanoma 32.5% | SK-MEL-28 melanoma 53.6%
active: HT29 colon -19.4% | SK-MEL-5 melanoma -1.38%

CCN1CCN(CC(=O)Nc2ccc(-c3cn4c(n3)sc3cc(Oc5ccnc(C(=O)NC)c5)ccc34)cc2)CC1
active: HT29 colon -21.8% | LOX IMVI melanoma -80.4%
inactive: HCT-15 colon 77.3% | SNB-75 CNS 82.9% | SNB-19 CNS 98.6% | U251 CNS 64.8% | PC-3 prostate 65.8% | SK-MEL-5 melanoma 88.3% | UACC-62 melanoma 66.9% | SK-MEL-28 melanoma 74.6%

O=C(Nc1ncc(Cc2ccccc2)s1)c1ccc2c(c1)OCCCO2
active: HT29 colon 9.72% | SK-MEL-5 melanoma 8.06%
inactive: HCT-15 colon 21.5% | SNB-75 CNS 34.3% | SNB-19 CNS 37.4% | U251 CNS 35.4% | PC-3 prostate 27.7% | UACC-62 melanoma 29% | LOX IMVI melanoma 29.9% | SK-MEL-28 melanoma 36.8%

Nn1c(=O)c(=O)[nH]c2c(cnn2-c2ccccc2)c1=O
inactive: HCT-15 colon 101% | HT29 colon 110% | SNB-75 CNS 92.5% | SNB-19 CNS 103% | U251 CNS 105% | PC-3 prostate 106% | SK-MEL-5 melanoma 101% | UACC-62 melanoma 102% | LOX IMVI melanoma 101% | SK-MEL-28 melanoma 113%

C=C1C(=O)O[C@H]2[C@H]1CC/C(COC(=O)c1cc3cc(Cl)ccc3[nH]1)=C\CC[C@@]1(C)O[C@@H]21
inactive: SNB-19 CNS 12.6%
active: HCT-15 colon -61.1% | HT29 colon -75.9% | SNB-75 CNS -97.3% | U251 CNS -88.8% | PC-3 prostate -56.3% | SK-MEL-5 melanoma -88.6% | UACC-62 melanoma -78.7% | LOX IMVI melanoma -93.2% | SK-MEL-28 melanoma -83.3%

COc1ccc(Cn2cc(C(=O)N=Nc3c(O)[nH]c4c(C)cccc34)nn2)cc1
inactive: HCT-15 colon 68% | HT29 colon 67.4% | SNB-75 CNS 27.3% | SNB-19 CNS 97.5% | U251 CNS 108% | PC-3 prostate 61.3% | SK-MEL-5 melanoma 93.8% | UACC-62 melanoma 74.1% | LOX IMVI melanoma 75.3% | SK-MEL-28 melanoma 94.9%

CC/C(Cc1ccccc1)=C(\c1ccc(OCCCN(C)C)cc1)c1ccc(OC(=O)NCc2ccccc2)cc1
inactive: SNB-75 CNS 69.4% | SNB-19 CNS 76.3% | U251 CNS 35.7% | PC-3 prostate 64.5% | SK-MEL-5 melanoma 74.4% | UACC-62 melanoma 85% | LOX IMVI melanoma 15.5% | SK-MEL-28 melanoma 90%
active: HCT-15 colon 4.38% | HT29 colon 7.12%

CC1=C2[C@@H](CC1)[C@]1(C)O[C@@](C3CCCCC3)(C[C@H]1OC(=O)CO)[C@H]2OC(=O)/C=C/c1ccccc1
inactive: HCT-15 colon 77.9% | HT29 colon 62.7% | SNB-75 CNS 72.6% | SNB-19 CNS 91.4% | U251 CNS 73.9% | PC-3 prostate 53.2% | SK-MEL-5 melanoma 87.3% | UACC-62 melanoma 62.5% | LOX IMVI melanoma 82.6% | SK-MEL-28 melanoma 101%

Cc1c(CC(=S)N2CCOCC2)nnn1-c1cccc(C(F)(F)F)c1
inactive: HCT-15 colon 104% | HT29 colon 101% | SNB-75 CNS 92.3% | SNB-19 CNS 106% | U251 CNS 95.4% | PC-3 prostate 99% | SK-MEL-5 melanoma 99.8% | UACC-62 melanoma 101% | LOX IMVI melanoma 98.2% | SK-MEL-28 melanoma 113%

O=C1/C(=C2\SC(=S)N(C3CC3)C2=O)SC(=S)N1C1CC1
inactive: HCT-15 colon 101% | HT29 colon 107% | SNB-75 CNS 81.9% | SNB-19 CNS 99.2% | U251 CNS 99.6% | PC-3 prostate 92% | SK-MEL-5 melanoma 97.4% | UACC-62 melanoma 94.6% | LOX IMVI melanoma 88.8% | SK-MEL-28 melanoma 106%

C=C(CNCCc1ccc(O)cc1)[C@@H]1CC[C@]2(CO)CC[C@]3(C)[C@H](CC[C@@H]4[C@@]5(C)CCC(=O)C(C)(C)[C@@H]5CC[C@]43C)[C@@H]12
inactive: SNB-75 CNS 91.2% | SNB-19 CNS 49% | PC-3 prostate 14.6%
active: HCT-15 colon 6.17% | HT29 colon -42.5% | U251 CNS -63.9% | SK-MEL-5 melanoma -4.88% | UACC-62 melanoma -29.5% | LOX IMVI melanoma -89.7% | SK-MEL-28 melanoma -10.8%

COc1cc2nc3sc(C(=O)Nc4ccc(C(=O)OC(C)C)cc4)c(C(=O)Nc4ccc(Cl)cc4C)n3c(=O)c2cc1OC
inactive: HCT-15 colon 93.7% | HT29 colon 41.2% | SNB-75 CNS 48% | SNB-19 CNS 96.9% | U251 CNS 66.3% | PC-3 prostate 30.2% | SK-MEL-5 melanoma 73% | UACC-62 melanoma 67.6% | LOX IMVI melanoma 69.7% | SK-MEL-28 melanoma 101%

CCn1cc(CNc2ccc(C(=O)Nc3cc4cc(OC)c(OC)cc4c(C)n3)cc2)cn1
inactive: HCT-15 colon 26.3% | HT29 colon 56.6% | SNB-75 CNS 65.2% | SNB-19 CNS 84.1% | U251 CNS 65.2% | PC-3 prostate 15.3% | SK-MEL-5 melanoma 10.3% | UACC-62 melanoma 33.5% | LOX IMVI melanoma 46.1% | SK-MEL-28 melanoma 70.5%

COc1cccc(-c2cc(-c3cccc(Cl)c3)c(C#N)c(=O)[nH]2)c1
inactive: HCT-15 colon 48.6% | HT29 colon 103% | SNB-75 CNS 30.8% | SNB-19 CNS 71.8% | U251 CNS 73.2% | PC-3 prostate 73.7% | SK-MEL-5 melanoma 68.6% | UACC-62 melanoma 42.4% | LOX IMVI melanoma 75.1% | SK-MEL-28 melanoma 72.3%

O=C(Nc1cc(Cl)ccc1O)c1cccc(Nc2ccnc(C(F)(F)F)c2)c1
active: SK-MEL-5 melanoma 4.5%
inactive: HCT-15 colon 42.9% | HT29 colon 87.4% | SNB-75 CNS 61.4% | SNB-19 CNS 44% | U251 CNS 43.2% | PC-3 prostate 28.2% | UACC-62 melanoma 15.5% | LOX IMVI melanoma 38.5% | SK-MEL-28 melanoma 88.1%

CC1CCN(C(=S)SCC(=O)NC(=O)c2ccccc2)CC1
inactive: HCT-15 colon 109% | HT29 colon 101% | SNB-75 CNS 96.5% | SNB-19 CNS 111% | U251 CNS 106% | PC-3 prostate 102% | SK-MEL-5 melanoma 113% | UACC-62 melanoma 106% | LOX IMVI melanoma 96.9% | SK-MEL-28 melanoma 111%

CC1(C)CC[C@]2(C(=O)N[C@H](CO)Cc3ccccc3)CC[C@]3(C)C(=CC[C@@H]4[C@@]5(C)CCCNC(C)(C)[C@@H]5CC[C@]43C)[C@@H]2C1
inactive: HCT-15 colon 60.5% | HT29 colon 10.6% | SNB-75 CNS 87.1% | SNB-19 CNS 84.8% | U251 CNS 68.9% | PC-3 prostate 25.7% | SK-MEL-5 melanoma 90.7% | UACC-62 melanoma 78.5% | LOX IMVI melanoma 69.6% | SK-MEL-28 melanoma 106%

COC(=O)c1c2c(c(C)[n+]([O-])c1C)C(=O)C(NCc1cccc(Cl)c1)=CC2=O
inactive: SNB-75 CNS 127% | SK-MEL-28 melanoma 63%
active: HCT-15 colon 7.55% | HT29 colon 5.87% | SNB-19 CNS 9.37% | U251 CNS -6% | PC-3 prostate 4.17% | SK-MEL-5 melanoma -77.7% | UACC-62 melanoma -42.6%

CC1(C)CC(=O)c2c(nn(-c3ccc(Br)cc3)c2-c2cn(-c3ccccc3)nc2-c2cccnc2)C1
inactive: HCT-15 colon 94.9% | HT29 colon 98.1% | SNB-75 CNS 84.3% | SNB-19 CNS 92.5% | U251 CNS 91.7% | PC-3 prostate 71.7% | SK-MEL-5 melanoma 97.2% | UACC-62 melanoma 76.7% | SK-MEL-28 melanoma 113%

O=C(/C=C(O)/C=C/c1cccc2[nH]ccc12)/C=C/c1cccc2[nH]ccc12
inactive: HCT-15 colon 61.5% | HT29 colon 38.4% | SNB-75 CNS 92.2% | SNB-19 CNS 72.6% | U251 CNS 45.2% | PC-3 prostate 66.8% | SK-MEL-5 melanoma 76% | UACC-62 melanoma 68% | SK-MEL-28 melanoma 97.6%

CCOc1cccc(/C=N/NC(=O)c2cccc(Nc3ccnc(C(F)(F)F)c3)c2)c1O
inactive: HCT-15 colon 28.8% | HT29 colon 53.2% | SNB-75 CNS 36.4% | SNB-19 CNS 35.1% | U251 CNS 37% | PC-3 prostate 59.1% | SK-MEL-5 melanoma 34.7% | SK-MEL-28 melanoma 34.6%
active: UACC-62 melanoma 0.213%

C[C@]1(O)CC(=O)[C@]2(O)C3=C(C=C[C@]2(O)C1)C(=O)c1c(O)cccc1C3=O
active: HCT-15 colon -45.5% | HT29 colon 3.93% | SK-MEL-5 melanoma -53.7% | SK-MEL-28 melanoma -37.4%
inactive: SNB-75 CNS 20% | SNB-19 CNS 101% | U251 CNS 72.4% | PC-3 prostate 72.8% | UACC-62 melanoma 16.5%

CN1C(=O)/C(=C/c2ccc(C(=O)Nc3ncc(Cc4cccc(Cl)c4)s3)cc2)SC1=S
inactive: HCT-15 colon 35.3% | HT29 colon 61.1% | SNB-75 CNS 73.6% | SNB-19 CNS 73.5% | U251 CNS 65.2% | PC-3 prostate 73.3% | SK-MEL-5 melanoma 25.7% | UACC-62 melanoma 20.4% | SK-MEL-28 melanoma 63.4%

Cc1cc2c(cc1C)N(C(=O)CCl)CC(=O)N2
active: HCT-15 colon 7.57% | HT29 colon -60% | LOX IMVI melanoma -9.81%
inactive: SNB-75 CNS 74.4% | SNB-19 CNS 88% | U251 CNS 14.4% | PC-3 prostate 71.2% | SK-MEL-5 melanoma 43.8% | UACC-62 melanoma 70.7% | SK-MEL-28 melanoma 77.1%

CCN(CC)CCN1C(=O)c2cccc3c(/C=C/CN4C(=O)c5cccc6cccc(c56)C4=O)ccc(c23)C1=O
inactive: HCT-15 colon 95.8% | HT29 colon 103% | SNB-75 CNS 91.2% | SNB-19 CNS 96% | U251 CNS 105% | PC-3 prostate 86.6% | SK-MEL-5 melanoma 94.3% | UACC-62 melanoma 99.8% | SK-MEL-28 melanoma 109%

O=C1Nc2ccccc2C1(c1c[nH]c2ccccc12)c1c[nH]c2ccccc12
active: SNB-75 CNS -12.9% | PC-3 prostate -9.62%
inactive: HCT-15 colon 32.2% | HT29 colon 53.3% | SNB-19 CNS 81.5% | U251 CNS 73.7% | SK-MEL-5 melanoma 89.4% | UACC-62 melanoma 70.3% | SK-MEL-28 melanoma 108%
